# Measurements reported in the supplement of paper PMC8728848.
# This excerpt belongs to a sample that is enriched for the strongest signals.
# Tests used:
# Assay in all cases: glycan array binding signal (z-score within array); higher = stronger binding
# Details in all cases: glycan notation: IUPAC condensed, linker removed
# [1] = molecular target: Fuc(a1-2)Gal(b1-3)GlcNAc6S
# In short: (§1)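 Glycan array data came from 3228 arrays in the Consortium for Functional Glycomics database, and only arrays with an available protein sequence were kept. Glycan names were put into IUPAC-condensed notation, and columns mapping to the same glycan were averaged. The binding signal is a within-array Z-score, averaged across arrays of one protein sequence run at different concentrations or buffers and across linkers. A negative Z-score can be read as non-binding.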
# [2] = molecular target: Fuc(a1-2)Gal(b1-3)[Fuc(a1-4)]GlcNAc(b1-2)Man(a1-3)[Fuc(a1-2)Gal(b1-3)[Fuc(a1-4)]GlcNAc(b1-2)Man(a1-6)]Man(b1-4)GlcNAc(b1-4)[Fuc(a1-6)]GlcNAc(b1-4)[Fuc(a1-6)]GlcNAc
# In short: as §1
# [3] = molecular target: Fuc(a1-2)Gal(b1-4)GlcNAc(b1-2)Man(a1-3)[Fuc(a1-2)Gal(b1-4)GlcNAc(b1-2)Man(a1-6)]Man(b1-4)GlcNAc(b1-4)GlcNAc
# In short: as §1
# [4] = molecular target: Fuc(a1-2)Gal(b1-4)GlcNAc(b1-2)[Fuc(a1-2)Gal(b1-4)GlcNAc(b1-4)]Man(a1-3)[Fuc(a1-2)Gal(b1-4)GlcNAc(b1-2)Man(a1-6)]Man(b1-4)GlcNAc(b1-4)GlcNAc
# In short: as §1
# [5] = molecular target: Fuc(a1-2)Gal(b1-4)GlcNAc(b1-3)Gal(b1-4)GlcNAc(b1-2)Man(a1-3)[Fuc(a1-2)Gal(b1-4)GlcNAc(b1-3)Gal(b1-4)GlcNAc(b1-2)Man(a1-6)]Man(b1-4)GlcNAc(b1-4)GlcNAc
# In short: as §1
# [6] = molecular target: Fuc(a1-2)Gal(b1-4)[Fuc(a1-3)]GlcNAc
# In short: as §1
# [7] = molecular target: Fuc(a1-2)Gal(b1-4)[Fuc(a1-3)]GlcNAc(b1-2)[Fuc(a1-2)Gal(b1-4)[Fuc(a1-3)]GlcNAc(b1-4)]Man(a1-3)[Fuc(a1-2)Gal(b1-4)[Fuc(a1-3)]GlcNAc(b1-2)Man(a1-6)]Man(b1-4)GlcNAc(b1-4)GlcNAc
# In short: as §1
# [8] = molecular target: Fuc(a1-2)Gal6S(b1-3)GlcNAc6S
# In short: as §1
# [9] = molecular target: Fuc(a1-2)[Gal(a1-3)]Gal(b1-3)GlcNAc(b1-2)Man(a1-3)[Fuc(a1-2)[Gal(a1-3)]Gal(b1-3)GlcNAc(b1-2)Man(a1-6)]Man(b1-4)GlcNAc(b1-4)[Fuc(a1-6)]GlcNAc
# In short: as §1
# [10] = molecular target: Fuc(a1-2)[Gal(a1-3)]Gal(b1-4)[Fuc(a1-3)]GlcNAc
# In short: as §1
# [11] = molecular target: Fuc(a1-2)[GalNAc(a1-3)]Gal(b1-3)GlcNAc(b1-2)Man(a1-3)[Fuc(a1-2)[GalNAc(a1-3)]Gal(b1-3)GlcNAc(b1-2)Man(a1-6)]Man(b1-4)GlcNAc(b1-4)[Fuc(a1-6)]GlcNAc
# In short: as §1
# [12] = molecular target: Fuc(a1-2)[GalNAc(a1-4)]Gal(b1-4)GlcNAc
# In short: as §1
# [13] = molecular target: Fuc(a1-2)[GalNAc(b1-3)]Gal
# In short: as §1
# [14] = molecular target: Fuc(a1-3)[Gal(b1-4)]GlcNAc(b1-2)Man
# In short: as §1
# [15] = molecular target: Gal(a1-3)Gal(b1-3)GlcNAc(b1-2)Man
# In short: as §1
# [16] = molecular target: Gal(a1-3)Gal(b1-4)[Fuc(a1-3)]GlcNAc
# In short: as §1
# [17] = molecular target: Gal(a1-3)[Gal(a1-4)]Gal(b1-4)GlcNAc
# In short: as §1
# [18] = molecular target: Gal(b1-3)GlcNAc
# In short: as §1
# [19] = molecular target: Gal(b1-3)GlcNAc(b1-2)Man
# In short: as §1
# [20] = molecular target: Gal(b1-3)GlcNAc(b1-2)Man(a1-3)[GlcNAc(b1-4)][Gal(b1-3)GlcNAc(b1-2)Man(a1-6)]Man(b1-4)GlcNAc(b1-4)GlcNAc
# In short: as §1
# [21] = molecular target: Gal(b1-3)GlcNAc(b1-3)Gal(b1-4)GlcNAc(b1-2)Man(a1-3)[Gal(b1-3)GlcNAc(b1-3)Gal(b1-4)GlcNAc(b1-2)Man(a1-6)]Man(b1-4)GlcNAc(b1-4)GlcNAc
# In short: as §1
# [22] = molecular target: Gal(b1-3)GlcNAc(b1-3)Gal(b1-4)GlcNAc(b1-2)[Gal(b1-3)GlcNAc(b1-3)Gal(b1-4)GlcNAc(b1-6)]Man(a1-6)[Gal(b1-3)GlcNAc(b1-3)Gal(b1-4)GlcNAc(b1-2)Man(a1-3)]Man(b1-4)GlcNAc(b1-4)[Fuc(a1-6)]GlcNAc
# In short: as §1
# [23] = molecular target: Gal(b1-3)GlcNAc(b1-3)Gal(b1-4)GlcNAc(b1-3)Gal(b1-4)GlcNAc(b1-2)[Gal(b1-3)GlcNAc(b1-3)Gal(b1-4)GlcNAc(b1-3)Gal(b1-4)GlcNAc(b1-6)]Man(a1-6)[Gal(b1-3)GlcNAc(b1-3)Gal(b1-4)GlcNAc(b1-3)Gal(b1-4)GlcNAc(b1-2)Man(a1-3)]Man(b1-4)GlcNAc(b1-4)[Fuc(a1-6)]GlcNAc
# In short: as §1
# [24] = molecular target: Gal(b1-3)[Fuc(a1-4)]GlcNAc(b1-6)GalNAc
# In short: as §1
# [25] = molecular target: Gal(b1-4)GlcNAc(b1-2)Man(a1-6)[GlcNAc(b1-2)Man(a1-3)]Man(b1-4)GlcNAc(b1-4)GlcNAc
# In short: as §1
# [26] = molecular target: Gal(b1-4)GlcNAc(b1-3)Gal(b1-4)GlcNAc(b1-3)Gal(b1-4)GlcNAc(b1-3)Gal(b1-4)GlcNAc(b1-3)Gal(b1-4)GlcNAc(b1-2)Man(a1-3)[Gal(b1-4)GlcNAc(b1-3)Gal(b1-4)GlcNAc(b1-3)Gal(b1-4)GlcNAc(b1-3)Gal(b1-4)GlcNAc(b1-3)Gal(b1-4)GlcNAc(b1-2)Man(a1-6)]Man(b1-4)GlcNAc(b1-4)[Fuc(a1-6)]GlcNAc
# In short: as §1
# [27] = molecular target: Gal3S(b1-4)[Fuc(a1-3)]Glc6S
# In short: as §1
# [28] = molecular target: Gal6P(b1-4)GlcNAc
# In short: as §1
# [29] = molecular target: GalNAc(b1-3)GlcNAc
# In short: as §1
# [30] = molecular target: Glc(a1-4)Glc(a1-4)Glc(a1-4)Glc
# In short: as §1
binder,measurement,setting,value
Blon2468mut (Bifidobacterium longum) (protein) MTFIKQMMPRYVASMTAGIVAAAMAATCAFAPVANADAVSPTQETIQSTGRHFMVYYRAWRDVTMKGVNTDLPDDNWISMYDIPYGVDVVNIFSYVPSGQEEQAQPFYDKLKSDYAPYLHSRGIKLVRGIDYTGVAVNGFRTFMKEQNKTESEATEADYDAYAKQVIDKYMISVGLDGLDIDMQAHPNDADVKISDNVIRALSKHIGPKSAKPDTTMFLYDTNGSYLNPFKNVAECFDYVAYQQYGSSSDRTARAAADYQPYIGNEFVPGLTFPEEGDMNNRWYDATEPYEESHFYQVASYVREHNLGGMFVYALDRDGRNYDEDLRRIVPSNLLWTKTAIAESEGMALDTAKTAANHYLDRMSLRQVIDDNAASADKARDMVGKAANLYETNKAVLGGDYGEGFSNTYDPTLEAGLLGIDISVLQQQIDKSSEIIGADTAESDAKTALRMARDAAIDGLTGKIYTADQVSAWSQALKAALDATVPVPTPDSTDQNGNRDKVTNHKVQGQPKQLSATGISTDIIVAVGVTLAIAGVALSLSRKLS,glycan array binding signal (z-score),[1],-0.052
same,glycan array binding signal (z-score),[2],-0.074
same,glycan array binding signal (z-score),[3],-0.068
same,glycan array binding signal (z-score),[4],-0.045
same,glycan array binding signal (z-score),[5],0.003
same,glycan array binding signal (z-score),[6],-0.065
same,glycan array binding signal (z-score),[7],-0.036
same,glycan array binding signal (z-score),[8],0.078
same,glycan array binding signal (z-score),[9],-0.055
same,glycan array binding signal (z-score),[10],-0.049
same,glycan array binding signal (z-score),[11],-0.036
same,glycan array binding signal (z-score),[12],-0.021
same,glycan array binding signal (z-score),[13],-0.061
same,glycan array binding signal (z-score),[14],-0.022
same,glycan array binding signal (z-score),[15],-0.087
same,glycan array binding signal (z-score),[16],-0.083
same,glycan array binding signal (z-score),[17],0.009
same,glycan array binding signal (z-score),[18],-0.068
same,glycan array binding signal (z-score),[19],-0.078
same,glycan array binding signal (z-score),[20],-0.042
same,glycan array binding signal (z-score),[21],-0.09
same,glycan array binding signal (z-score),[22],0.03
same,glycan array binding signal (z-score),[23],0.124
same,glycan array binding signal (z-score),[24],-0.056
same,glycan array binding signal (z-score),[25],-0.055
same,glycan array binding signal (z-score),[26],-0.046
same,glycan array binding signal (z-score),[27],0.006
same,glycan array binding signal (z-score),[28],-0.066
same,glycan array binding signal (z-score),[29],-0.05
same,glycan array binding signal (z-score),[30],-0.064
